Compound activity: PubChem BioAssay, Broad Institute
GSIS activator: GLuc luminescence reporter in INS-1E cells, primary screen for activators of glucose-dependent secretion of insulin | 0.61% of 370,000 active | AID 743287 | activation, % at 16.6 µM | INS-1E GLuc reporter insulin secretion, 2-3 h;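 active means lowest replicate activation of at least 40%, so every replicate reaches that level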;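 further: 0% = median of neutral control wells and 100% = median of IBMX positive control wells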
DENV2 CPE rescue: protects cells from dengue virus 2 cytopathic effect | DENV2-infected cells, cytopathic effect rescue, plate reader | CPE inhibition, % at 9.99 µM | 1.7% of 350,000 active; in the data active means CPE inhibition above about 20%, passing the limit was not always enough; inconclusive means no clear call, values can overlap the other calls; tested in BHK-21 cells;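 further: 0% = median of neutral control wells and 100% = median of positive control wells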
CaV13 ICDI inh: Disruptors of the CACNA1D IQ motif to Ca2+-dependent inactivation inhibitor domain association, primary screening, Förster resonance energy transfer in intact living …. AID 743397. HEK cells, CFP/YFP FRET ICDI-IQ, plate reader, 10 min; percent FRET-ratio fall versus neutral wells. inhibition, % at 12.3 µM. 0.098% of 340,000 active;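 active means mean replicate inhibition of at least 30% and at least 1% of replicates passing that level; inconclusive means only one of the two criteria is met; inactive means neither criterion is met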;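 further: 0% = median of the neutral control wells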
PGC1a acetyl inh: lowers PGC1a acetylation signal in U2OS cells; AlphaScreen anti-acetyl-lysine; with virally co-expressed GCN5 acetyltransferase; inhibition, % at 15.6 µM; 0.17% of 350,000 active; AID 651687;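 active means every replicate shows inhibition of at least 40%; inconclusive means mean inhibition at least 40% but some replicate below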;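 further: 0% = neutral control wells and 100% = positive control wells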
ERAP1 HTS inh: inhibitors of human ERAP1 aminopeptidase; inhibition, % at 10.7 µM; Q9NZ08; recombinant ERAP1, Leu-AMC fluorescence, 60 min; 0.15% of 340,000 active;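 active means mean replicate inhibition of at least 30%, or all replicates individually reaching that 30% level; inactive means mean below 30% and not every replicate reaching it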;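 further: 0% = neutral control wells and 100% = L-leucinethiol positive control wells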
Target sequence (Q9NZ08 whole entry, looked up): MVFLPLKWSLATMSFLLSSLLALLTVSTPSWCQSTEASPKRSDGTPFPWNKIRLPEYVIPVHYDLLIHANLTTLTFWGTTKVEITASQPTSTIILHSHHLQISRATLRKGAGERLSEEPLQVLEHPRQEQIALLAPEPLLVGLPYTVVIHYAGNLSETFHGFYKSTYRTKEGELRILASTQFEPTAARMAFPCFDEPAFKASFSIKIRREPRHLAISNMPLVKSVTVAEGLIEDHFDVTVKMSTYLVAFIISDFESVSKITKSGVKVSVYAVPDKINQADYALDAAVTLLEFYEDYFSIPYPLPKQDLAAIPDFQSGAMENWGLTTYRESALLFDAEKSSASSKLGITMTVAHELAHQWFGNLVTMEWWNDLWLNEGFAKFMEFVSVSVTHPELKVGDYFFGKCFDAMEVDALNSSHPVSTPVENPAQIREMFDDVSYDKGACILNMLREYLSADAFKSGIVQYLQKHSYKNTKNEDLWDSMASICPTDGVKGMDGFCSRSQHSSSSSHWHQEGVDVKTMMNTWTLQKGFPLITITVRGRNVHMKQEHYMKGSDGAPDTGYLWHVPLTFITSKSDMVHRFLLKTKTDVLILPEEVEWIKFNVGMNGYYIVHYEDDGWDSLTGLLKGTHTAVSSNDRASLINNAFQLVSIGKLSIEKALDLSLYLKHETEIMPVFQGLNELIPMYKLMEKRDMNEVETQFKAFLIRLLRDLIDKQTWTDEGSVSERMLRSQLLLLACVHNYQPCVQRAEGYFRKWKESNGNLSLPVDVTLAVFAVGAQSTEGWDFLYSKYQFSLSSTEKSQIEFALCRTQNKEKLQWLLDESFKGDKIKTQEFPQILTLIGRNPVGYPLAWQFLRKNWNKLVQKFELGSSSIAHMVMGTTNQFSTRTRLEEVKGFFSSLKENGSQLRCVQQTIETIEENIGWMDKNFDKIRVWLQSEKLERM
Ecoli rRNA inh: inhibits bacterial ribosomal RNA function over humanized ribosomes; E. coli WT GFP vs humanized-ribosome RFP mutants, fluorescence, 24 h; hits give low values; DMSO median 0, no signal -100; GFP signal change (wild-type ribosome), % (test concentration not listed); 1.6% of 350,000 active; AID 720706;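 active means significant combined selectivity score with lowered wild-type GFP, culture density cut under 30%, mutant RFP and density less affected; inactive means any of these conditions unmet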
* = called active by the depositor; ! = not confirmed by another sample. Only some compounds are listed: those with a hit (about 3.2% of all), similar ones and a draw of the others.

What do the screens show for `CCC(CC)C(=O)NCCc1cc2ccc(C)cc2[nH]c1=O`?
GSIS activator: 7.3; DENV2 CPE rescue: 3.3; CaV13 ICDI inh: -7.0; PGC1a acetyl inh: -2.9; ERAP1 HTS inh: -5.4; Ecoli rRNA inh: -14.2*

How did CN(C)CC(=O)N1[C@@H](C#N)[C@@H](c2ccc(C#CC3CCCC3)cc2)[C@@H]1CO do in these assays?
GSIS activator: 4.0; DENV2 CPE rescue: 39.3*; PGC1a acetyl inh: -20.2; ERAP1 HTS inh: 3.2; Ecoli rRNA inh: 1.1

What do the screens show for `CCOC(=O)CSc1[nH]c2cc(OC)ccc2c1[N+](=O)[O-]`?
GSIS activator: 6.9; DENV2 CPE rescue: 24.2*; CaV13 ICDI inh: -4.2; PGC1a acetyl inh: -2.1; ERAP1 HTS inh: 1.3; Ecoli rRNA inh: 7.8

How did COc1ccc(S(=O)(=O)Nc2ccc3c(c2)C(=O)N([C@H](C)CO)C[C@@H](C)[C@H](CN(C)C(=O)Nc2ccc(C(F)(F)F)cc2)OCCCC[C@H](C)O3)cc1 do in these assays?
GSIS activator: 5.7; DENV2 CPE rescue: 10.2; PGC1a acetyl inh: 7.7; ERAP1 HTS inh: -3.1; Ecoli rRNA inh: 6.6

How did O=C(O)CNC(=O)c1ccc(NS(=O)(=O)c2ccc3ccccc3c2)cc1 do in these assays?
GSIS activator: 21.5; DENV2 CPE rescue: 31.1*; CaV13 ICDI inh: -4.9; ERAP1 HTS inh: -1.5; Ecoli rRNA inh: 0.7

What do the screens show for `CSc1ccc(N=Nc2c(C)[nH]n(C)c2=O)cc1`?
DENV2 CPE rescue: -3.7; CaV13 ICDI inh: 6.3; PGC1a acetyl inh: 1.9; ERAP1 HTS inh: 1.3; Ecoli rRNA inh: -24.4*

What do the screens show for `CCCNC(=O)N1C[C@@H](C)[C@@H](OC)CN(C)C(=O)c2cc(NC(=O)CC)ccc2OC[C@@H]1C`?
GSIS activator: -3.5; DENV2 CPE rescue: 2.0; PGC1a acetyl inh: -1.2; ERAP1 HTS inh: 1.5; Ecoli rRNA inh: 1.6

Results for COc1ccc2c3c(n(C)c2c1)[C@H](CO)N(C(=O)CN1CCOCC1)CC31CN(C(C)=O)C1 ?
GSIS activator: 13.8; DENV2 CPE rescue: -12.0; PGC1a acetyl inh: 9.5; ERAP1 HTS inh: 4.8; Ecoli rRNA inh: 4.7

What do the screens show for `Cc1noc(C)c1NC(=O)N(C)C[C@H]1Oc2ccc(NC(=O)NC3CCCCC3)cc2C(=O)N([C@@H](C)CO)C[C@@H]1C`?
GSIS activator: 19.0; DENV2 CPE rescue: -7.3; PGC1a acetyl inh: 9.4; ERAP1 HTS inh: 6.9; Ecoli rRNA inh: -4.1

How did O=C(Nc1ccc(N2CCOCC2)cc1)c1cc2c(s1)CCCC2 do in these assays?
GSIS activator: 9.4; DENV2 CPE rescue: 3.6; CaV13 ICDI inh: -6.5; PGC1a acetyl inh: 3.5; ERAP1 HTS inh: 1.0; Ecoli rRNA inh: -26.4

What do the screens show for `COc1ccc(Cc2c(-c3ccco3)nc3ccc(Br)cn23)c(C)c1`?
GSIS activator: 21.5; DENV2 CPE rescue: inconclusive; CaV13 ICDI inh: -7.6; PGC1a acetyl inh: 11.6; Ecoli rRNA inh: -2.4

How did C[C@@H]1CN([C@@H](C)CO)C(=O)c2cc(NC(=O)Nc3ccc(C(F)(F)F)cc3)ccc2O[C@@H](C)CCCCO[C@@H]1CN(C)C(=O)NC1CCCCC1 do in these assays?
GSIS activator: 12.6; DENV2 CPE rescue: 59.6*; PGC1a acetyl inh: 10.2; ERAP1 HTS inh: -3.4; Ecoli rRNA inh: -0.4

How did COc1ccc(C(=O)NCCNc2nc3c(C)cccc3cc2C#N)cc1OC do in these assays?
GSIS activator: 4.0; DENV2 CPE rescue: 28.8*; CaV13 ICDI inh: -5.0; PGC1a acetyl inh: 6.4; ERAP1 HTS inh: -6.2; Ecoli rRNA inh: 6.0

Results for CCOC(=O)c1c(C)oc2ccc(NS(=O)(=O)c3cccs3)cc12 ?
GSIS activator: 12.2; DENV2 CPE rescue: 1.6; CaV13 ICDI inh: -8.2; PGC1a acetyl inh: 9.5; ERAP1 HTS inh: -4.8; Ecoli rRNA inh: -29.9*

Results for CC12CCC(C(=O)N3CCC(Cc4ccccc4)CC3)(C(=O)C1=O)C2(C)C (stereo not given) ?
GSIS activator: -16.1; DENV2 CPE rescue: -3.7; CaV13 ICDI inh: -6.8; ERAP1 HTS inh: 2.9; Ecoli rRNA inh: -23.0*

How did Cc1cccn2c(=O)c3cc(C(=O)NCC4CCCO4)c(=N)n(Cc4cccnc4)c3nc12 (stereo not given) do in these assays?
GSIS activator: 37.9; CaV13 ICDI inh: 0.9; PGC1a acetyl inh: -3.7; ERAP1 HTS inh: 105.3*; Ecoli rRNA inh: -4.5

How did Cc1ccc(S(=O)(=O)N[C@H]2CC[C@H](CCn3cc(C4CCCCC4)nn3)O[C@H]2CO)cc1 do in these assays?
GSIS activator: 10.2; DENV2 CPE rescue: 17.5; PGC1a acetyl inh: 2.3; ERAP1 HTS inh: 0.7; Ecoli rRNA inh: -2.2

What do the screens show for `COc1ccccc1CNC(=O)C[C@@H]1C[C@@H]2c3cc(NS(C)(=O)=O)ccc3O[C@@H]2[C@H](CO)O1`?
GSIS activator: -0.1; DENV2 CPE rescue: 10.5; PGC1a acetyl inh: 4.6; ERAP1 HTS inh: 1.2; Ecoli rRNA inh: 2.5

Results for Cc1c(C(=O)NCc2cccnc2)oc2ccc(S(=O)(=O)N3CC(C)CC(C)C3)cc12 (stereo not given) ?
GSIS activator: -2.0; DENV2 CPE rescue: 21.2*; CaV13 ICDI inh: -3.8; PGC1a acetyl inh: -7.7; Ecoli rRNA inh: -3.9

How did COc1ccccc1C(=O)Nc1cccc(NC(=O)c2ccccc2C)c1 do in these assays?
GSIS activator: 0.3; DENV2 CPE rescue: -0.7; CaV13 ICDI inh: -4.7; PGC1a acetyl inh: 8.3; ERAP1 HTS inh: -0.9; Ecoli rRNA inh: -34.5*

How did CC(=O)n1cc([C@H]2C=C(C(=O)N3CCN(Cc4ccccc4)CC3)O[C@@H](OCc3ccc(CO)cc3)C2)c2ccccc21 do in these assays?
DENV2 CPE rescue: -0.1; CaV13 ICDI inh: -4.4; PGC1a acetyl inh: -3.3; ERAP1 HTS inh: -1.2; Ecoli rRNA inh: -0.8

What do the screens show for `O=C1c2cccc3c2N(CCC3)C(=O)C1(F)c1ccccc1` (stereo not given)?
GSIS activator: 4.5; DENV2 CPE rescue: 3.9; CaV13 ICDI inh: -5.1; PGC1a acetyl inh: 0.7; ERAP1 HTS inh: 3.5; Ecoli rRNA inh: -17.1*

What do the screens show for `C[C@@H]1CN([C@@H](C)CO)C(=O)c2cc(C#CCc3ccccc3)cnc2O[C@@H]1CN(C)C(=O)C1CC1`?
GSIS activator: 16.0; DENV2 CPE rescue: inconclusive; PGC1a acetyl inh: 37.6; ERAP1 HTS inh: 0.5; Ecoli rRNA inh: -6.2

How did COC(=O)c1ccc(NC(=S)NCCc2ccc(OC)cc2)cc1 do in these assays?
GSIS activator: -0.4; CaV13 ICDI inh: -9.3; PGC1a acetyl inh: 8.5; ERAP1 HTS inh: -1.8; Ecoli rRNA inh: 8.2

How did C[C@H]1CN([C@@H](C)CO)C(=O)Cc2cc(NS(=O)(=O)c3ccc(F)cc3)ccc2O[C@@H]1CN(C)C(=O)Nc1ccccc1 do in these assays?
GSIS activator: 19.9; DENV2 CPE rescue: 62.4*; PGC1a acetyl inh: -4.6; ERAP1 HTS inh: 1.4; Ecoli rRNA inh: 2.1

Results for O=C(C[C@@H]1C/C=C\C[C@@H](Cc2ccc(F)cc2)C(=O)OC[C@H]2CCCN2C1=O)N[C@H](CO)Cc1ccccc1 ?
GSIS activator: -16.6; DENV2 CPE rescue: 5.5; CaV13 ICDI inh: -6.4; PGC1a acetyl inh: -3.6; Ecoli rRNA inh: -18.2*
